According to the supplement of paper PMC10933113:
Where a name gives a salt, the structure may show the parent alone. ± gives the uncertainty stated by the source.

system: THP-1; test: CD54 surface expression induction over DMSO control (% over DMSO); higher = stronger dendritic cell activation; conditions: exposure time: 24 h
Description: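 hCLAT-like CD54 and CD86 surface expression on THP1 cells after 24 h exposure at a single concentration (highest non-cytotoxic concentration, or 100-200 µM if not cytotoxic). Flow cytometry (iQue) was run on 5,000 live cells.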

Question: For `Nc1ccc(/N=N/c2ccccc2)c(N)n1` [Phenazopyridine hydrochloride] (100 µM), which “CD54 surface expression induction” value is on record?
Answer: -3.19 ± 0.03

Question: How did the “CD54 surface expression induction” value turn out when `Nc1ncn([C@@H]2O[C@H](CO)[C@@H](O)[C@H]2O)c(=O)n1` [5-Azacytidine] (10 µM) was run?
Answer: -4.02 ± 3.5

Question: For `Nc1ccc(Nc2ccccc2)cc1` [N-Phenyl-1,4-benzenediamine] (200 µM), which “CD54 surface expression induction” value is on record?
Answer: 46.9 ± 11

Question: `CCCCc1ccc2[nH]c(NC(=O)OC)nc2c1` [Parbendazole*] (200 µM) was tested. Which “CD54 surface expression induction” value did it give?
Answer: 262 ± 39

Question: How did the “CD54 surface expression induction” value turn out when `CCCCC1C(=O)N(c2ccccc2)N(c2ccc(O)cc2)C1=O` (stereo not given) [Oxyphenbutazone] (10 µM) was run?
Answer: 2.37 ± 6.7

Question: For `Cc1ccc(O)c(-n2nc3ccccc3n2)c1` [2-(2H-Benzotriazol-2-yl)-4-methylphenol] (100 µM), which “CD54 surface expression induction” value is on record?
Answer: 3.46 ± 3.3

Question: Which “CD54 surface expression induction” value does the source give for `Cc1c2ccccc2c(C)c2c1ccc1ccccc12` [7,12-Dimethylbenzanthracene] (10 µM) here?
Answer: -22 ± 12

Question: How did the “CD54 surface expression induction” value turn out when `C=C(C)C(=O)Nc1ccc(Cl)c(Cl)c1` [Chloranocryl] (100 µM) was run?
Answer: 0.25 ± 0.41

Question: For `CC(C)(C)c1ccc(C(=O)CCCCl)cc1` [4'-Tert-butyl-4-chlorobutyrophenone] (100 µM), which “CD54 surface expression induction” value is on record?
Answer: -1.36 ± 1.9

Question: How did the “CD54 surface expression induction” value turn out when `COC(=O)Nc1nc2ccc(C(=O)C3CC3)cc2[nH]1` [Cyclobendazole] (100 µM) was run?
Answer: -7.19 ± 4.8

Question: With `CCOc1ccc2nc(S(N)(=O)=O)sc2c1` [Ethoxzolamide] (200 µM) as the compound, how does the “CD54 surface expression induction” value read?
Answer: 3.81 ± 6

Question: With `CC(=O)Oc1ccc(C2(c3ccc(OC(C)=O)cc3)C(=O)Nc3ccccc32)cc1` [Oxyphenisatin acetate] (100 µM) as the compound, how does the “CD54 surface expression induction” value read?
Answer: 9.56 ± 1.9

Question: `CC(C)CCCCCCCOC(=O)c1ccc(C(=O)OCCCCCCCC(C)C)c(C(=O)OCCCCCCCC(C)C)c1` [Triisodecyl trimellitate] (163 µM) was tested. Which “CD54 surface expression induction” value did it give?
Answer: 10.7 ± 46

Question: For `CCOC(=O)CCC(=O)OCC` [Diethyl butanedioate] (200 µM), which “CD54 surface expression induction” value is on record?
Answer: -4.24 ± 4.1

Question: With `C=CC(=O)OCCOC(=O)CCC(=O)O` [4-[2-(Acryloyloxy)ethoxy]-4-oxobutanoic acid] (200 µM) as the compound, how does the “CD54 surface expression induction” value read?
Answer: -1.6 ± 8.8

Question: `CCC(=O)C=Cc1ccc(OC)cc1` [1-(4-Methoxyphenyl)-1-pentene-3-one] (200 µM) was tested. Which “CD54 surface expression induction” value did it give?
Answer: -15.2 ± 1.7

Question: How did the “CD54 surface expression induction” value turn out when `Clc1ccc2c(c1)Nc1ccccc1S2` [2-Chlorophenothiazine] (100 µM) was run?
Answer: -15.3 ± 22

Question: With `[Cl][Bi]([Cl])([c]1ccccc1)([c]1ccccc1)[c]1ccccc1` [Triphenylbismuthine dichloride] (10 µM) as the compound, how does the “CD54 surface expression induction” value read?
Answer: 15.8 ± 5

Question: For `O=C(Nc1ncc([N+](=O)[O-])s1)c1cccs1` [Tenonitrozole] (10 µM), which “CD54 surface expression induction” value is on record?
Answer: -7 ± 4.7

Question: How did the “CD54 surface expression induction” value turn out when `O=c1[nH]sc2cc(Cl)ccc12` [Ticlatone] (10 µM) was run?
Answer: -4.79 ± 7.2

Question: `c1ccc(CCNc2nc(-c3ccccc3)cs2)cc1` [Fanetizole] (200 µM) was tested. Which “CD54 surface expression induction” value did it give?
Answer: -4.51 ± 4.3

Question: For `CCCCOCCOCCOCCO` [2-[2-(2-Butoxyethoxy)ethoxy]ethanol] (115 µM), which “CD54 surface expression induction” value is on record?
Answer: 20.1 ± 15

Question: Which “CD54 surface expression induction” value does the source give for `C/C=C/C=C/CCCCCCCO` [Codlelure] (200 µM) here?
Answer: -18.9 ± 4

Question: `Nc1cc(-c2ccncc2)c[nH]c1=O` [Amrinone] (100 µM) was tested. Which “CD54 surface expression induction” value did it give?
Answer: -1.65 ± 0.59

Question: How did the “CD54 surface expression induction” value turn out when `COC(=O)Nc1nc2cc([S+]([O-])c3ccccc3)ccc2[nH]1` (stereo not given) [Oxfendazole] (100 µM) was run?
Answer: 17.4 ± 3.6

Question: With `O=c1n(CC2CO2)c(=O)n(CC2CO2)c(=O)n1CC1CO1` (stereo not given) [Triglycidyl isocyanurate] (10 µM) as the compound, how does the “CD54 surface expression induction” value read?
Answer: 4 ± 1.7

Question: For `COc1cc(Nc2c(C#N)cnc3cc(OCCCN4CCN(C)CC4)c(OC)cc23)c(Cl)cc1Cl` [Bosutinib] (100 µM), which “CD54 surface expression induction” value is on record?
Answer: -7.93 ± 2.6

Question: Which “CD54 surface expression induction” value does the source give for `N=C(N)NN=C(/C=C/c1ccc([N+](=O)[O-])o1)/C=C/c1ccc([N+](=O)[O-])o1` [Nitrovin] (10 µM) here?
Answer: 76.1 ± 15

Question: Which “CD54 surface expression induction” value does the source give for `O=C(Nc1ccccc1)c1cc([N+](=O)[O-])ccc1Cl` [2-Chloro-5-nitro-N-phenylbenzamide] (200 µM) here?
Answer: 4.72 ± 3.4

Question: Which “CD54 surface expression induction” value does the source give for `CCCCCCCC/C=C\CCCCCCCC(=O)N(C)CC(=O)O` [Oleyl sarcosine] (100 µM) here?
Answer: 6.04 ± 0.79

Question: For `COc1cc(C(C)C)c2c(c1)S(=O)(=O)N(COc1cc(=O)n3cccc(OCCN4CCCCC4)c3n1)C2=O` (100 µM), which “CD54 surface expression induction” value is on record?
Answer: 61 ± 55

Question: With `COc1cc(C(C)(C)C)c(O)c(C(C)(C)C)c1` [2,6-Di-tert-butyl-4-methoxyphenol] (200 µM) as the compound, how does the “CD54 surface expression induction” value read?
Answer: 14.5 ± 0.32

Question: Which “CD54 surface expression induction” value does the source give for `Cc1ccc2c(c1[N+](=O)[O-])C(=O)c1ccccc1C2=O` [2-Methyl-1-nitroanthraquinone] (10 µM) here?
Answer: 4.18 ± 2.8

Question: How did the “CD54 surface expression induction” value turn out when `CCc1oc2ccccc2c1C(=O)c1cc(I)c(O)c(I)c1` [Benziodarone] (100 µM) was run?
Answer: -0.07 ± 0.74

Question: How did the “CD54 surface expression induction” value turn out when `CCCOc1ccc2[nH]c(NC(=O)OC)nc2c1` [Oxibendazole] (100 µM) was run?
Answer: -37.7 ± 6.7

Question: How did the “CD54 surface expression induction” value turn out when `CN(C)c1ccc(SC#N)cc1` [4-(Dimethylamino)phenylthiocyanate] (10 µM) was run?
Answer: -9.74 ± 4.1

Question: Which “CD54 surface expression induction” value does the source give for `CCN(CC)CCOc1ccc2c(c1)C(=O)c1cc(OCCN(CC)CC)ccc1-2` [Tilorone] (200 µM) here?
Answer: 79.8 ± 17

Question: `O=C(O)Cc1cc(I)c(Oc2cc(I)c(O)c(I)c2)c(I)c1` [Tetrac] (100 µM) was tested. Which “CD54 surface expression induction” value did it give?
Answer: 8.45 ± 9.3

Question: How did the “CD54 surface expression induction” value turn out when `CNc1ccc(O)cc1` [4-(Methylamino)phenol Sulfate] (10 µM) was run?
Answer: 17.6 ± 8.6

Question: `O=C(N/N=C/c1ccccc1O)c1ccncc1` [Salinazid] (10 µM) was tested. Which “CD54 surface expression induction” value did it give?
Answer: 17.1 ± 8.6
